# Only some compounds are listed: those with a hit (about 7.9% of all), similar ones and a draw of the others.
# HT1080-NT tox: kills 2HG-producing HT-1080-NT fibrosarcoma cells. HT-1080-NT fibrosarcoma viability, CellTiter-Glo ATP luminescence, 48 h. Potency, µM (titrated, usually from 46.1 µM), for the others: top-dose activity, negative = less viability, most hits filed as cytotoxic. 360,000 tested, 1.6% active. AID 686970;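 note: NT is the 2HG producing partner of a matched IDH1 knockdown line; 0% = DMSO-treated cells and -100% = media-only wells without cells; nearly all actives have a fitted effect of over 55% in size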
#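 HT-1080-NT fibrosarcoma cells (2HG-overproducing), 750 cells/well in RPMI with 5% FBS, dosed after 2 h and incubated 48 h at 37C. CellTiter-Glo luminescence normalized to DMSO and no-cell wells; concentration-response curves fitted and classed.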
# KB-V1 cytotox: kills drug-selected multidrug resistant KB-V1 cells | KB-V1 MDR cells viability, CellTiter-Glo, 72 h | AID 1347076 | Potency, µM (top dose mostly 46.1 µM), usual class: cytotoxic | 400,000 tested, 3.4% active; note: % is set by controls: 0 for no effect and ±100 for the full control effect; nearly all actives have a fitted effect of over 60% in size
#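 KB-V1 MDR subline cells in DMEM (phenol-red free, 10% FBS) exposed to compounds in qHTS concentration series for 72 h at 37 degrees C. Viability read by CellTiter-Glo luminescence; concentration-effect curves fitted after normalization and correction.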
# HT1080 IDH1KD tx: HT-1080 IDH1 knockdown cell toxicity (counter line) | HT-1080 IDH1 knockdown viability, ATP luminescence, 48 h | Potency, µM (titrated, usually from 46.1 µM), without a hit: top-dose activity, negative = toxicity, usual class: cytotoxic | 360,000 tested, 2% active | AID 686971;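 note: 0% = DMSO wells and -100% = cell-free medium wells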
#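 % activity derives from luminescence (CellTiter-Glo), normalised to DMSO and no-cell wells. HT-1080-IDH1KD cells, 750/well, had 48 h compound exposure at 37 °C.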
# KB-3-1 tox: KB-3-1 parental cell cytotoxicity. AID 1347075. 400,000 tested, 1.4% active. KB-3-1 viability, CellTiter-Glo ATP luminescence, 72 h. Potency, µM (doses to about 46.1 µM), actives largely listed as cytotoxic; note: % is set by controls: 0 for no effect and ±100 for the full control effect; nearly all actives have a fitted effect of over 60% in size
#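 KB-3-1 parental drug-naive adenocarcinoma cells in DMEM/10% FBS, incubated 72 h at 37 C with pin-transferred compounds across a concentration series. Viability by CellTiter-Glo luminescence; concentration-response curves fitted after normalization.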
# MCF10A rereplic: induces DNA re-replication in MCF 10a normal breast cells; MCF 10A DNA re-replication, Hoechst nuclear intensity, 48 h; Potency, µM (series often up to 46.1 µM), for the others: at the highest dose activity, positive = re-replication, usual class: activators; 350,000 tested, 2.9% active; AID 624296; note: % of control where 0% means no effect; nearly all actives have a fitted effect of over 50% in size
# SW480 rerep: inducers of DNA re-replication in SW480 colon cancer cells; SW480 DNA re-replication, Hoechst DNA content imaging, 48 h; Potency, µM (top dose mostly 46.1 µM), for the others: at the highest dose re-replication activation, actives largely listed as activators; 340,000 tested, 1.8% active; note: % of control where 0% means no effect; nearly all actives have a fitted effect of over 55% in size
#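 250 cells/well; 23 nL cpd via pin tool; 48 hr, 37 C, 5% CO2; Hoechst 40 min; imager read of total nuclear intensity, ex 405/em 500-530 nm.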
# * = called active by the depositor; i = inactive; ? = inconclusive; / = not tested or not shown; ! = a repeat was not active; [ ] = remark or other dose. Calls come from the whole dose curve; as a rule, active = well fitted curve in the direction sought with a large enough effect; inconclusive = small, poorly fitted or top-dose-only effect, or another doubt; inactive = no such curve, though single readings can be large; an effect the other way counts as inactive or inconclusive. Potency is the fitted concentration of half-maximal effect.
SMILES,HT1080-NT tox,KB-V1 cytotox,HT1080 IDH1KD tx,KB-3-1 tox,MCF10A rereplic,SW480 rerep
Cc1cccc(NC(=O)c2cc(NC(=O)C3CCCCC3C(=O)O)ccc2N2CCCCC2)c1 (stereo not given),7.6%[9.24 µM],i,-12.2%,i,14.6µM*,2.6%
CN(C)c1ccc(/C=[N+]2\C(=O)CC(=O)NC2=O)cc1,/,i,/,i,/,/
O=C(CCC(=O)Nc1ccc(F)cc1)N/N=C/c1cc([N+](=O)[O-])ccc1O,-27.3%,i,-13.6%,i,17.3%,?
CN(C)c1ccc(NC(=S)c2ccccn2)cc1,?,?,?,14.6µM*,-3.1%,?
CN[C@H]1CCc2cc(OC)c(OC)c(OC)c2-c2ccc(OC)c(=O)cc21,-0.1%,1.16µM*,12.4%,0.0291µM*,?,?
CCOC(=O)[C@]12CCC=C1N(Cc1ccco1)C(=O)[C@H](CC(=O)NCc1ccc(OC)c(OC)c1)C2,2.5%,i,1.4%,i,/,/
COc1ccc(OCC(=O)Nc2cc(-c3cccc(Cl)c3)nn2-c2ccccc2)cc1,/,i,/,i,/,/
CCCCCCCCN1C(=O)[C@H](CC(=O)NCc2cccc(C(F)(F)F)c2)C[C@@]2(C(=O)OC)CCCCC=C12,?,16.4µM*,?,?,/,/
COc1ccccc1N1CCN(C(=O)CSc2nc3ccccc3nc2Cc2ccc(F)cc2)CC1,/,i,/,i,/,/
CCOc1cccc2sc(Nc3nc4ccc(NC(C)=O)cc4s3)nc12,?,?,?,11.6µM*,3.66µM*,4.11µM*
Cc1ccc(S(=O)(=O)N2CCN(C(=O)[C@H](Cc3ccccc3)NC(=O)c3ccco3)CC2)cc1C,-2.6%,11.6µM*,-13.5%,i,1.5%,0.4%
O=C(CSc1nnc(-c2ccccc2)n1Cc1ccccc1)NNC(=O)c1ccccc1O,-7.5%,i,-20.1%,?,20.4%,5.17µM*
COc1cc2nc(Nc3ccc(C)c(Cl)c3)nc(N)c2cc1OC,?,?,13µM*,i,20.6µM*,20.6µM*
O=C(Nc1ccc2c(c1)OCCO2)C1c2ccccc2OCC(=O)N1CC(F)(F)F (stereo not given),-3.5%,i,2.2%,i,/,/
CC(=O)Nc1sc2c(c1C(c1ccncc1)N1CCOCC1)CCCC2 (stereo not given),-17.6%,i,-9.6%,i,-1.1%,-0.2%
Cc1sc2nc(SCc3ccccc3)n(Cc3ccco3)c(=O)c2c1C,-2.2%,i,8.1%,i,9.2µM*,6.2%
O=C(Cc1csc(Nc2nc(=S)[nH]c3ccccc23)n1)NCc1cccc(Cl)c1,-13.2%,?,?,i,?,-5.6%
COc1ccc(CSC(=N)N)cc1[N+](=O)[O-],-5.8%,?,-6.9%,?,?,?
COc1ccccc1N1CCN(/N=C/c2ccc(O)c(O)c2)CC1,-9.3%,i,?,i,17.4%,13µM*
Cc1cc(N/N=C/c2ccc(N(C)C)cc2)nc(NCc2ccccc2)n1,7.6%,i,8.1%,i,8.2µM*,20.6µM*
COc1ccc(NC(=O)c2nn(C)c3c2CS(=O)(=O)c2ccccc2-3)cc1Cl,/,i,/,i,/,/
CCCCNc1nc2c(S(=O)(=O)c3ccc(Cl)cc3)nnn2c2ccsc12,/,i,/,i,/,/
Cc1[nH]nc2c1C(c1ccc(-c3ccccc3C#N)o1)C(C#N)=C(N)O2 (stereo not given),?,i,11.2µM*,i,-4.6%,-13.8%
CCOc1ccc(-c2cc(C(=O)Nc3ccc(C)c(NS(C)(=O)=O)c3)[nH]n2)c(C)c1,-26.8%,?,?,i,/,/
O=C(Nc1ccccc1C(F)(F)F)Nc1c[nH]c(=O)[nH]c1=O,/,i,/,i,/,/
SMILES,HT1080-NT tox,KB-V1 cytotox,HT1080 IDH1KD tx,KB-3-1 tox,MCF10A rereplic,SW480 rerep
COc1cc2c(cc1OC)CN(CC(=O)Nc1ccc(S(=O)(=O)N(C)C)cc1)CC2,-1.4%,?,-7.7%,i,2.1%,-14.2%
Cc1cc(N2CCOCC2)n2ncc(-c3ccc(Cl)cc3)c2n1,23.6%,i,8.8%,i,5.8%,20.6µM*
Cc1ccccc1OCC(=O)Nc1ccccc1NC(=O)c1ccco1,3.6%,i,3.8%,i,12.5%,1.5%
Cc1c(NC(=O)c2ccc([N+](=O)[O-])o2)cccc1-c1nc2ncccc2o1,9.2µM*,?,?,?,?,?
CCCCNC(=O)C(NC(=O)c1ccc(=O)[nH]c1)C(=O)c1ccccc1 (stereo not given),20.8%,i,21.6%,i,/,/
O=C(CSc1nc2cc3ccccc3cc2[nH]1)Nc1ccc(F)cc1,?,16.4µM*!,?,i,0.6%,0.1%
CCCN(CC(=O)Nc1ccccc1OC)C(=O)Cc1ccc2c(c1)CCC2,-3.6%,?,-0.2%,i,-3.4%,-12.7%
Cc1cc2ccccc2n1-c1ccc(C(=O)N2CCCCC2)s1,/,i,/,i,/,/
CSC(=S)NCc1cccnc1,?,i,?,25.9µM*,3.26µM*,3.66µM*
COc1ccccc1-c1c(C)nn2c(N3CCN(c4cccc(Cl)c4)CC3)cc(C)nc12,/,i,/,i,/,/
Cc1cccc(N2C(=O)CS(=O)(=O)C23C(=O)N(Cc2c(F)cccc2Cl)c2ccccc23)c1 (stereo not given),/,5.8µM*,/,i,/,/
C=CCn1c(SCc2nc3ccccc3c(=O)[nH]2)nc2sc3c(c2c1=O)CCCC3,-10.7%,i,-4.8%,i,15.2%,-4.7%
CCOc1ccc(-n2cc(-c3ccccc3)c3c(N4CCOCC4)ncnc32)cc1,?,i,?,i,?,1.9%
COc1ccc(OC)c(-c2cc(C(=O)NC(C)c3ccccc3)no2)c1 (stereo not given),/,i,/,i,/,/
CC(C)C[C@H]1CNC(=S)N1CC1CCCN1C[C@H](Cc1ccccc1)N1C[C@H](Cc2ccc(O)cc2)N(CC2CCCCC2)C1=S (stereo not given in full),-27.0%,?,?,?,-41.0%,4.61µM*
CCc1ccc(N2C(=O)CSC23C(=O)N(Cc2cccc(OC)c2)c2ccccc23)cc1 (stereo not given),/,10.3µM*,/,?,/,/
COc1cc(CNCCCN2CCOCC2)cc(Br)c1OCc1ccc(Cl)cc1,-28.4%,?,?,?,13µM*,-2.9%
O=C(Nc1ccc(Nc2ccccc2)cc1)c1ccc(Cl)cc1,-7.8%,i,-25.3%,i,6.1%,8.5%
CCCCCCc1nnc(NC(=O)OCC)s1,-3.0%,16.4µM*,13.0%,i,6.8%,-4.3%
CCOc1ccc(C(=O)Nc2nc3ccccc3[nH]2)cc1OCC,?,5.17µM*,-28.2%,?,17.9%,2.3%
CCOC(=O)n1c(=O)n(C)c2ccc(Cl)cc21,-4.9%,8.2µM*,0.1%,?,-9.6%,-1.3%
